Compounds with a hit are over-represented: about 1.8% of the library has one in this group of screens.
PrP UTR inh = inhibition of PrP 5' UTR reporter expression; cell-based PrP 5' UTR mRNA reporter, plate reader; inhibition, % (test concentration not listed); actives 0.35% (n = 340,000); in the data active = inhibition above about 52%
PrPC TRFRET = inhibitors of human cell surface prion protein PrPC, primary screen, cell-based, TR-FRET. Major prion protein (Homo sapiens), P04156. TR-FRET read-out. inhibition, % at 13.8 µM. actives 0.43% (n = 370,000); in the data active = inhibition above about 24%
PfHsp40 yeast = rescue of yeast from PfHsp40 toxicity, primary screen, S. cerevisiae, ATP luminescence; S. cerevisiae expressing PfHsp40, growth rescue; growth rescue, % at 12.5 µM; actives 0.68% (n = 340,000); AID 504582, 2011; in the data active = growth rescue above about 28%, passing the limit was not always enough; inconclusive = no clear call, values can overlap the other calls;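 note: yeast W303a lacking pdr1 and pdr3 grown in galactose medium; growth measured after three days at 30 °C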
MazF activator = activators of E. coli MazEF toxin-antitoxin RNase, primary screen, biochemical, fluorescence, uHTS; Endoribonuclease toxin MazF (Escherichia coli (strain K12)), P0AE70; FAM/BHQ RNA-DNA oligo cleavage fluorescence, 5 h; activation, % at 20 µM; actives 0.32% (n = 350,000); AID 504720, 2011; in the data active = activation above about 50%
Target sequence (P0AE70 whole entry, looked up): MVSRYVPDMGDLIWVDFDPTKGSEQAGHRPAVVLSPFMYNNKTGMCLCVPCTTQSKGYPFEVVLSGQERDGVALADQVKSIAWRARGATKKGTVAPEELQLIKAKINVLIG
PriA SSB inh = inhibitors of Klebsiella pneumoniae PriA binding to SSB C-terminal tail, primary screen, biochemical, AlphaScreen. PriA–SSB C-terminal tail interaction (Klebsiella pneumoniae). AlphaScreen SSBct-PriA binding, biotinylated peptide. inhibition, % at 33 µM. actives 0.6% (n = 430,000); in the data active = inhibition mostly above about 37%, no sharp cut-off; inactive = mostly below about 20%
PrP 5UTR single = prion 5' UTR mRNA inhibition, cherry-pick retest; AID 504592, 2011; actives 48% (n = 1,100); cell-based prion protein 5' UTR reporter, plate reader; shares compounds with PrP UTR inh; inhibition, % at 2.5 µM; in the data active = inhibition above about 54%; inconclusive = no clear call, values can overlap the other calls
A number is an active result; - = inactive; ? = inconclusive; . = not tested or not shown.

SMILES	PrP UTR inh	PrPC TRFRET	PfHsp40 yeast	MazF activator	PriA SSB inh	PrP 5UTR single
COC(=O)Cn1c(=NC(=O)CSCC(=O)NC2CCCCC2)sc2cc(OC)ccc21	-	.	-	-	-	.
O=C(Nc1cc(-c2ccco2)nn1-c1nc2c(c(=O)[nH]1)CCCC2)c1cc2ccccc2o1	.	.	.	.	-	.
O=C(Nc1ccc(-c2nc3cccnc3s2)cc1)C1CCCO1 (centres undefined)	62	-	-	-	-	65
CN1C=CC=C/C1=C(/C#N)c1nc2ccccc2[nH]1	.	.	.	.	-	.
CN1CCN(c2ccc([N+](=O)[O-])c3no[n+]([O-])c23)CC1	79	-	-	-	.	86
CC(=O)CCC(=O)NCCc1ccccc1F	85	-	-	-	-	-
CC1=C([N+](=O)[O-])C(c2cccc(Br)c2)C2=C(N1)c1ccccc1C2=O (centres undefined)	54	-	-	-	-	71
O=C(NCc1ccccc1)O[C@@H]1CC[C@@]23CCCN2C(=O)CCC[C@H]3C1	.	-	.	.	.	.
Clc1ccc(-c2ccc(-c3nn4c(-c5ccco5)nnc4s3)o2)cc1	-	-	-	-	-	.
Cn1c(-c2ccccc2)c(C=NNC(=O)c2cccnc2)c2ccccc21	.	.	.	.	-	.
CCOC(=O)c1ccc(NC(=O)CN2C(=O)C(=O)N(CC(C)C)C2=O)cc1	-	-	-	-	-	.
Cc1nnc(SCc2nc3scc(-c4ccccc4)c3c(=O)[nH]2)s1	-	-	-	-	-	.
Cc1nc2c(-c3ccc(Cl)cc3)cnn2c(N)c1-c1ccc(F)cc1	56	-	-	-	-	-
O=C1c2ccccc2-c2cccnc21	-	-	-	-	-	.
CCN(C(=O)CN1C(=O)S/C(=C\c2ccccc2Cl)C1=O)C1CCS(=O)(=O)C1 (centres undefined)	.	-	.	-	.	.
Cc1ccc(C(=O)Nc2ncc(Cc3ccc(SC(F)F)cc3)s2)cc1	62	-	-	-	-	89
COc1ccc(-n2c(SCc3nnc(-c4ccccc4)o3)nnc2-c2ccccc2)cc1	-	-	-	-	-	.
C[C@H]1[C@@H](OS(=O)(=O)O)C[C@@H]2C[C@H]([C@@H](O)c3cc(=O)[nH]c(=O)[nH]3)NC3=NC[C@H]1N32	61	.	.	-	-	66
Brc1ccc(N=Nc2ccc3ccccc3n2)cc1	82	-	-	-	-	80
O=C(c1ccc(C(=O)N2CCN(c3ccccc3F)CC2)nc1)N1CCN(c2ccccc2F)CC1	-	-	-	-	-	.
CC(C)(C)C(=O)NC(=S)NNC(=O)c1sc2ccccc2c1Cl	-	.	?	-	-	.
CCC1=Nc2cc(C(=O)NCCCOC)ccc2Sc2ccccc21	77	-	-	-	-	-
COc1cc(SC)ccc1C(=O)Nc1ccc(Br)cn1	68	-	-	-	-	67
N#CC1=C(N)Oc2c(ccc3ccccc23)C1c1ccsc1 (centres undefined)	77	-	-	-	-	88
CC(C)(C)c1cc(CCC(=O)N2CCC2)cc(C(C)(C)C)c1O	-	-	-	-	-	.
SMILES	PrP UTR inh	PrPC TRFRET	PfHsp40 yeast	MazF activator	PriA SSB inh	PrP 5UTR single
Cc1nc(-c2ccncc2)nc(NCCNc2ccc(C(F)(F)F)cn2)c1Cl	-	-	-	-	-	.
O=C(/C=C/c1ccco1)Nc1ccccn1	-	-	-	-	-	.
Nc1ccc2c(c1)-c1ccc(F)cc1C2=O	81	-	-	-	-	-
CC1CN(C(=O)[C@@H]2CCCN2S(=O)(=O)c2ccc(Cl)cc2)CC(C)O1 (some centres undefined)	85	-	-	-	-	-
CC(OC(=O)CNS(=O)(=O)c1ccc(C#N)cc1)C(=O)Nc1ccc(Cl)cn1 (centres undefined)	-	-	-	-	-	.
CC(=NNC(=S)N(Cc1ccccn1)Cc1ccccn1)c1cnccn1	80	-	113	-	94	58
COc1ccc(Cc2cnc(N)s2)cc1	77	-	-	-	-	-
CCC1=Nc2cc(C(=O)NCc3ccco3)ccc2Sc2ccc(C)cc21	69	-	-	-	-	86
Cc1ccc(NC(=O)C(=O)NC[C@H](O)c2ccc(C(F)(F)F)cc2)cc1F	.	.	.	.	-	.
COc1cc(C2c3cc4c(cc3CC3COC(=O)N32)OCO4)cc(OC)c1OC (centres undefined)	58	-	-	-	-	91
Cn1c(=N)n(CC(=O)c2ccc(Cl)c(Cl)c2)c2ccccc21	61	-	-	-	-	-
Cn1c(N)c(C(=O)c2ccc(Cl)c(S(=O)(=O)N3CCCCCC3)c2)c(=O)n(C)c1=O	-	-	-	-	-	.
CCOc1ccc(NC(=O)c2cc3c(C)nc4ccccc4c3o2)cc1	62	-	-	-	-	-
CC(=O)c1c(C)[nH]c(C(=O)Nc2nc(C)cs2)c1C	65	-	-	-	-	-
CC[C@@H](C)[C@H](C(CC(=O)N1CCCC1[C@@H](OC)[C@H](C)C(=O)N[C@H](Cc1ccccc1)c1nccs1)OC)N(C)C(=O)[C@H](NC(=O)[C@@H](C(C)C)N(C)C)C(C)C (some centres undefined)	56	-	-	-	-	92
O=C(NNc1c(Cl)cncc1Cl)c1cccs1	-	-	-	-	-	.
c1ccc(-c2cn3nc4c(nc3n2)CCCC4)cc1	67	-	-	-	-	-
Cc1ccc(NC(=O)/C=C/c2ccco2)nc1	70	-	-	-	-	84
COCCn1c(SCC(=O)N2CC(=O)Nc3ccccc32)nc2ccccc2c1=O	-	-	-	-	-	.
COC(=O)c1ccc(C)c(-n2c(C)cc(C=O)c2C)c1	-	-	-	-	-	.
COc1ccc(CC(=O)Oc2ccccc2C)cc1	58	-	-	-	-	-
COc1cccc(-c2nc3n(n2)C(c2cccs2)C(C(=O)Nc2cccnc2)=C(C)N3)c1 (centres undefined)	85	-	-	-	-	-
CCOC(=O)C1(CC)Oc2ccccc2C(c2ccc(OC)cc2)=C1C(=O)OC (centres undefined)	71	-	-	-	-	-
O=C(Nc1ccc(F)cc1)C(c1cccc(F)c1)N1CCN(CC(=O)N2CCCC2)CC1 (centres undefined)	.	-	.	.	.	.
CN1CCN(S(=O)(=O)c2ccc(NC(=O)c3ccc(Br)s3)cc2)CC1	-	-	-	-	-	.
O=C(NCC1CCCN1S(=O)(=O)c1ccccc1)c1ccc2c(c1)OCO2 (centres undefined)	.	.	.	.	-	.
Cc1cc(C=C2C(=O)c3ccccc3C2=O)c(C)n1-c1ccccc1	75	-	-	156	-	62
CCC(C)NS(=O)(=O)c1ccc(NC(=O)c2cccs2)cc1 (centres undefined)	-	-	-	-	-	.
